Compounds with a hit are over-represented: about 5.4% of the library has one in this group of screens.
Granule exo inh: blocks lytic granule exocytosis; TALL-104 LAMP-1 surface exposure, flow cytometry; cells stimulated with thapsigargin and PMA; inhibition, % at 10 µM; 0.66% of 360,000 active; AID 651702;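 active means inhibition above about 55%, limit read from the data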
beta cell repl: MIN6 beta-cell proliferation induction. proliferation, % at 10 µM. MIN6 cells proliferation, ATPlite luminescence, 48 h; cells starved in 0.2% serum; 100% = growth in 10% serum. AID 2380. 0.29% of 330,000 active;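 active means compounds whose signal lies at least 3.5 SD above the mean of all wells on their plate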;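 further: 0% = DMSO-treated cells in low-serum medium and 100% = 10% serum control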
JMJD2C inh: blocks human GASC-1 demethylase activity. AID 2099. inhibition, % at 2.35 µM. GST-JMJD2C(1-420) H3K9me3 demethylation, DELFIA europium. 0.069% of 330,000 active;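 active means more than half of a compound's replicate wells show inhibition beyond 50%, single wells judged on their own value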;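 further: signal counts dimethyl H3K9 product captured on neutravidin plate; 0% = median of DMSO wells and 100% = 0.3 times that DMSO median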
Target sequence (Q9H3R0 1-420 limits assumed): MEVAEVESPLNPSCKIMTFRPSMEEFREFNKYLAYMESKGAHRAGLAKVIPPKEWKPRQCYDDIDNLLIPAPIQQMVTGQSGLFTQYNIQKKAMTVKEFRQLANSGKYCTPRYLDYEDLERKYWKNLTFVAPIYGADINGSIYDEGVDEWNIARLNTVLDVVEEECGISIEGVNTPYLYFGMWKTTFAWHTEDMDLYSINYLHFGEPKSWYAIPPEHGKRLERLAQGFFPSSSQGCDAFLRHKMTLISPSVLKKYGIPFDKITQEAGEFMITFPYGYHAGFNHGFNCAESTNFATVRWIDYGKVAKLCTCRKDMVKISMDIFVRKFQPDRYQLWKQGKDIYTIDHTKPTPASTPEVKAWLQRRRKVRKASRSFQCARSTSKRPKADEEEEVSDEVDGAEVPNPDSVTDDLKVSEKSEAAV
M18AAP inhibitor: PfM18AAP enzyme inhibition | recombinant PfM18AAP, H-Glu-NHMec fluorogenic cleavage | inhibition, % at 7.35 µM | 1.2% of 290,000 active;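 active means inhibition above the campaign mean inhibition over all tested compounds plus 3 SD, cut at about 28% in these data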;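 further: 0% = plate median of test compound wells and 100% = 2 mM ZnCl2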
ALR inh: human ALR oxidase inhibition via reduced H2O2; purified ALR, DTT oxidation, H2O2 HRP-luminol luminescence; inhibition, % (test concentration not listed); 3.8% of 290,000 active; P55789; AID 485317;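 active means mean replicate inhibition above about 79%, with every replicate also reaching it, limit read from the data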
Target sequence (P55789 whole entry, looked up): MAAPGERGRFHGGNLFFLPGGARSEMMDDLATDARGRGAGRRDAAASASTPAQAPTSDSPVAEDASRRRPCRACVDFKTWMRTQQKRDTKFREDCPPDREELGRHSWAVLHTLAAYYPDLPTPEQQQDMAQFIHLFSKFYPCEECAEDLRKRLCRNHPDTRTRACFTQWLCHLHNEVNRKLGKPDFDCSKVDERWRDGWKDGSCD
SMARCA2 act: activators of SMARCA2 function | MG213 cells, MMTV-luciferase reporter, dexamethasone, overnight | activation, % at 9.1 µM | 1% of 370,000 active | AID 652017; in the data active means activation above about 7.8%;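 further: 0% = vehicle wells and 100% = reference activator wells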
An asterisk follows results filed as active.

Screening N#Cc1cccc(NC(=O)CSc2sc3c(O)cc(=O)[nH]c3c2C#N)c1 returned Granule exo inh -1.4, beta cell repl -2.6, JMJD2C inh 3.0, M18AAP inhibitor 12.6, ALR inh 98.8* and SMARCA2 act -0.2.
For CCOc1cc(/C=C2\C(=O)N(c3nc(-c4ccc(Br)cc4)cs3)N=C2c2ccccc2)ccc1O the results were Granule exo inh -0.7, beta cell repl -5.6, JMJD2C inh 5.8, M18AAP inhibitor 4.4 and ALR inh -1.4.
COCCN1CC(=O)N2C(c3cccc(OC)c3)c3[nH]c4ccccc4c3C[C@H]2C1=O (some centres not stated) was read as Granule exo inh -0.4, beta cell repl -1.6, JMJD2C inh -6.0, M18AAP inhibitor -6.2, ALR inh 99.0* and SMARCA2 act 2.0.
Cc1cc2c(N3CCCCC3C)ncnc2s1 (configuration not stated) was read as Granule exo inh -5.2, beta cell repl -2.8, JMJD2C inh 2.8, M18AAP inhibitor 3.7, ALR inh 97.0* and SMARCA2 act -2.0.
Screening CCC(C)CN1C(=O)CSCC1(C)C(=O)Nc1ccc2c(c1)OCCO2 (configuration not stated) returned Granule exo inh -8.5 and SMARCA2 act 3.5.
COc1ccc(NC(=O)CSc2ccc3c(c2)OCCO3)cc1 was read as Granule exo inh -4.6, beta cell repl -4.9, JMJD2C inh -5.3, ALR inh 98.2* and SMARCA2 act -5.4.
`O=S1(=O)N[C@@H](Cc2ccccc2)COc2cc(NCCCN3CCOCC3)ccc21` gave SMARCA2 act 1.7.
`CCOC(=O)C1(C)CCCN(C(=O)c2cccc(C#N)c2)C1` (configuration not stated) gave Granule exo inh -3.4 and SMARCA2 act -1.6.
CC(C)=CCCC1=CC[C@H]2[C@@H](C1)C(C(C)C)=CC(=O)[C@@]2(C)O was read as SMARCA2 act -5.9.
For COc1ccc(C(CCOC(=O)Oc2ccccc2)c2cc(OC)cc(OC)c2)cc1 (configuration not stated) the results were SMARCA2 act 2.7.
For COc1ccccc1OCC(=O)N1CCCC(Nc2ccc(C)c(C)c2)C1 (configuration not stated) the results were Granule exo inh -5.8, beta cell repl -6.1, JMJD2C inh -0.5, M18AAP inhibitor 11.9, ALR inh 98.0* and SMARCA2 act -0.8.
Screening O=C1/C(=C/c2cccnc2)CCc2c1[nH]c1ccccc21 returned Granule exo inh 8.8, beta cell repl 0.0, JMJD2C inh -5.0, M18AAP inhibitor -4.2, ALR inh -10.7 and SMARCA2 act -4.8.
CCOC(=O)/C(=C\c1cccc(O)c1)c1nc2sc(C)c(C)c2c(=O)[nH]1 was read as Granule exo inh 13.9, beta cell repl -6.2, JMJD2C inh -5.7, M18AAP inhibitor 29.2*, ALR inh 97.5* and SMARCA2 act -4.3.
For COc1ccc2[nH]c(C(=O)O)c(NS(=O)(=O)c3ccc(Cl)s3)c2c1 the results were Granule exo inh 1.7, beta cell repl 2.0, JMJD2C inh -0.6, M18AAP inhibitor -2.0, ALR inh 98.8* and SMARCA2 act 2.8.
For CCCC(=O)OC[C@H]1CN(C2CCCC2)S(=O)(=O)c2c(Oc3ccccc3)cccc2O1 the results were SMARCA2 act 3.2.
Cc1[nH]c(=S)c(C#N)c(-c2ccccc2)c1C(=O)Nc1ccccc1 was read as Granule exo inh -1.7, beta cell repl -2.3, JMJD2C inh -9.9, M18AAP inhibitor 28.4*, ALR inh 70.4 and SMARCA2 act -2.2.
For CCN(CCNC(=O)C1CCC(=O)N1Cc1ccc(C)cc1)c1ccccc1 (configuration not stated) the results were Granule exo inh -3.2, beta cell repl -0.2, JMJD2C inh 5.4, M18AAP inhibitor 4.5 and SMARCA2 act -3.2.
Screening Oc1ccc(C2=NNC(=NCc3ccc4c(c3)OCO4)SC2)c(O)c1 returned Granule exo inh 24.5, beta cell repl -3.3, JMJD2C inh 7.8, M18AAP inhibitor 8.6, ALR inh 95.4* and SMARCA2 act 4.2.
O=C(O)c1cc(-c2c[nH]c3ccccc23)nc2ccc3ccccc3c12 was read as Granule exo inh -0.3, beta cell repl -3.2, JMJD2C inh 4.9, M18AAP inhibitor 2.4, ALR inh 91.9* and SMARCA2 act 5.2.
COCCNC(=S)NCc1ccc2[nH]c3c(c2c1)CCCC3 was read as Granule exo inh -0.9, beta cell repl 1.3, JMJD2C inh 0.0, M18AAP inhibitor -10.8, ALR inh 94.1* and SMARCA2 act -1.5.
`COc1cccc(N2CCN(c3ccc4nnc(CCC(=O)Nc5ccccn5)n4n3)CC2)c1` gave Granule exo inh -8.7, beta cell repl 3.5, JMJD2C inh -16.4, M18AAP inhibitor 3.5, ALR inh 95.2* and SMARCA2 act -2.2.
For CCc1cccc(NC(=O)Cn2ncn3c(cc4ccccc43)c2=O)c1 the results were Granule exo inh -5.0, beta cell repl -0.6, JMJD2C inh 2.1, M18AAP inhibitor 6.2, ALR inh -3.7 and SMARCA2 act -1.2.
`CCCCS(=O)(=O)N1CCCc2nc(-c3ccc(OC)cc3)ccc21` gave SMARCA2 act -6.9.
`CCOc1cccc(NC(=O)CSc2sc3c(O)cc(=O)[nH]c3c2C#N)c1` gave Granule exo inh -1.3, beta cell repl -0.4, JMJD2C inh -12.5, M18AAP inhibitor 12.5, ALR inh 99.1* and SMARCA2 act 0.3.
Cn1cccc1C(=O)N1CCN(S(=O)(=O)c2ccc([N+](=O)[O-])cc2)CC1 was read as SMARCA2 act -0.4.
For Cc1cc(N2CCN(C(=O)OC(C)(C)C)C[C@@H]2C)ccc1N1CCN(Cc2ccccc2)[C@H](C)C1 the results were SMARCA2 act -4.0.
CCC(CC)c1nnc(NC(=O)C2CC(=O)N(CCc3ccc(OC)c(OC)c3)C2)s1 (configuration not stated) was read as Granule exo inh -12.9, beta cell repl 3.5, JMJD2C inh 0.5, ALR inh -22.6 and SMARCA2 act -3.4.
For C=CCN(C(=O)[C@@H](C)[C@@H](O)c1ccc(Cl)cc1)c1ccccc1 the results were SMARCA2 act -2.0.
For CCN(CC)S(=O)(=O)c1ccc(NC(=O)CNC2CCCCC2)cc1 the results were Granule exo inh -0.3, beta cell repl -3.7, JMJD2C inh -0.5, M18AAP inhibitor 1.0 and SMARCA2 act -3.8.
Screening O=C(NCc1ccccc1Cl)C1CCCN(C(=O)Nc2ccc(F)cc2)C1 (configuration not stated) returned Granule exo inh -3.8, beta cell repl -3.5, JMJD2C inh -2.2, M18AAP inhibitor -2.0, ALR inh 1.3 and SMARCA2 act -3.7.
COc1ccccc1-n1c(-c2cc(-c3ccc(F)cc3)n[nH]2)n[nH]c1=S was read as Granule exo inh -6.0, beta cell repl 0.0, JMJD2C inh -0.4, M18AAP inhibitor 5.4, ALR inh 77.2* and SMARCA2 act -2.3.
For COc1ccc(C)cc1NC(=O)c1cccc(C(=O)Nc2cc(C)ccc2OC)c1 the results were Granule exo inh -4.0, beta cell repl -2.6, JMJD2C inh 7.4, M18AAP inhibitor 1.6, ALR inh -7.9 and SMARCA2 act -2.2.
For COc1cc(C(=O)NC2CCCCN(C(C)C)C2=O)cc(OC)c1OC (configuration not stated) the results were SMARCA2 act -0.1.
